Where “and” joins values, the source holds several entries; their conditions need not be identical. Equal entries are not always repeated. Results filed as inconclusive are left out. Where a call stands in place of a potency, no number is given. Calls of active or inactive are those of the source. Calls come from the whole dose curve.
Experiment: Primary qHTS to identify inhibitors of SARS-CoV-2 cell entry (AID 1645846); note: nearly all actives have a fitted effect of over 45% in size
Conditions: SARS-CoV-2 pseudovirus cell entry assay, luminescence; activity change, negative = inhibition: at 57.1 µM (top of the series) unless noted; series mostly up to 57.1 µM
Source text: Assay Provider: Wei Zheng, Ph.D.
National Center for Advancing Translational Sciences, National Institute of Health, Rockville, MD.
SARS-CoV-2 spike protein, within the viral envelope, mediates viral attachment and infection of host cells. The SARS-CoV-2 spike protein specifically binds to the host receptor ACE2 (Angiotensin-converting enzyme 2). This interaction promotes endocytosis of the viral particle, additional events lead to viral-host cell membrane fusion and release of the viral contents, allowing viral replication.
While SARS-CoV-2 requires BSL-3 facilities for live virus work, pseudotyped partices (PP) that incorporate SARS-CoV-2 spike proteins without replication elements could facilitate studies on viral entry mechanisms in a BSL-2 setting. This PP cell entry assay could also enable screening of small molecule compound libraries in BSL-2 setting to identify inhibitors of SARS-CoV-2 cell entry.
PROTOCOL TABLE (format as described by Inglese J, Shamu CE and Guy RK. 2007)
SEQUENCE No. (e.g., 1, 2, 3, etc.); […] (e.g., Cells, Incubation, Reagent, etc.); VALUE and DESCRIPTION.
1. Cells. Seed 1500 HEK293-ACE2 cells (Expi293F with stable expression of human ACE2) in 2 uL/well media (DMEM, 10% FBS, 1x L-glutamine, 1x Pen/Strep, 1 ug/ml puromycin) in white 1536-well assay plates (Greiner #782073).
2. Incubation. Incubate at 37C with 5% CO2 overnight (~16 h).
3. Compounds. Dispense 23 nL/well compounds in DMSO via pin transfer.
4. Incubation. Incubate for 1 hr at 37C 5% CO2.
5. Reagent. Dispense 2 uL/well of SARS-CoV-2-S pseudotyped particles. [a] PPs are produced with murine leukemia virus pseudotyping. [b] SARS-CoV-2-S is Wuhan-Hu-1 sequence (BEI #NR-52420) with C-terminal 19 amino acid truncation.
6. Centrifuge. […]
7. Incubation. Incubate at for 48 hr at 37C 5% CO2
8. Centrifuge. Remove supernatant with gentle centrifugation using a Blue Washer (BlueCat Bio).
9. Reagent. Dispense 4 uL/well of Bright-Glo Luciferase detection reagent (Promega #E2620).
10. Incubation. Incubate for 5 min at room temperature.
11. Detection. Read luminescence signal (Viewlux plate reader, PerkinElmer). Data was normalized with wells containing SARS-CoV-2-S PP as 100%, and wells containing bald PP (no fusion protein) as 0%.
Potency is the fitted concentration of half-maximal effect.

**Q.** Which Potency does the source give for `Cc1c(C)c2c(c(C)c1OC(=O)CCC(=O)OCCO)CC[C@@](C)(CCC[C@H](C)CCC[C@H](C)CCCC(C)C)O2` here?
**A.** 28.2 µM (active)

**Q.** For `CN1CCN(C2=Nc3ccccc3Sc3ccc(Cl)cc32)CC1`, which activity change, negative = inhibition is on record?
**A.** -10.6%

**Q.** With `N=C(N)c1ccc2cc(OC(=O)c3ccc(N=C(N)N)cc3)ccc2c1` as the compound, how does the activity change, negative = inhibition read?
**A.** -3.1%

**Q.** What about the Potency of the same compound?
**A.** inactive

**Q.** For `NS(=O)(=O)c1cc2c(cc1Cl)NC(C1CC3C=CC1C3)NS2(=O)=O` (stereo not given), which Potency is on record?
**A.** inactive

**Q.** With `CC(=O)Nc1ccc(S(=O)(=O)Nc2ccc([N+](=O)[O-])cc2)cc1` as the compound, how does the Potency read?
**A.** inactive

**Q.** With `CN1CCN(c2cc3c(cc2F)c(=O)c(C(=O)O)cn3-c2ccc(F)cc2)CC1` as the compound, how does the Potency read?
**A.** inactive

**Q.** With `CCCc1cc(C(N)=S)ccn1` as the compound, how does the Potency read?
**A.** inactive

**Q.** What about the activity change, negative = inhibition of the same compound?
**A.** -4.59%

**Q.** Which Potency does the source give for `CCn1cc(C(=O)O)c(=O)c2cc(F)c(N3CCN(C)CC3)cc21` here?
**A.** inactive

**Q.** For `c1ccc(CNCCNCc2ccccc2)cc1`, which activity change, negative = inhibition is on record?
**A.** -30.1%

**Q.** For `O=C(O)/C=C/c1ccc(Cn2ccnc2)cc1`, which Potency is on record?
**A.** inactive

**Q.** For `NS(=O)(=O)c1cc2c(cc1Cl)NC(CSCc1ccccc1)=NS2(=O)=O`, which activity change, negative = inhibition is on record?
**A.** -3.7%

**Q.** For `Cc1cccc(N(C)C(=S)Oc2ccc3c(c2)C2CCC3C2)c1` (stereo not given), which Potency is on record?
**A.** inactive

**Q.** With `C[C@@H]1CCN(C(=O)[C@H](CCCN=C(N)N)NS(=O)(=O)c2cccc3c2NC[C@H](C)C3)[C@@H](C(=O)O)C1` as the compound, how does the activity change, negative = inhibition read?
**A.** -11.8%

**Q.** For `CCOCC(O)COc1ccc(NC(=O)CC[S+](C)C)cc1` (stereo not given), which activity change, negative = inhibition is on record?
**A.** -2.31%

**Q.** What about the Potency of the same compound?
**A.** inactive

**Q.** For `CN1[C@@H]2CC[C@H]1CC(OC(=O)c1c[nH]c3ccccc13)C2` (stereo not given in full), which Potency is on record?
**A.** inactive

**Q.** For `Nc1c(CC(=O)O)cccc1C(=O)c1ccc(Br)cc1`, which Potency is on record?
**A.** inactive

**Q.** Which activity change, negative = inhibition does the source give for `CNC1CCCN(c2c(F)cc3c(=O)c(C(=O)O)cn(C4CC4)c3c2OC)C1` (stereo not given) here?
**A.** -27.9% and -16.1%

**Q.** For `Nc1ccn([C@H]2CC[C@@H](CO)O2)c(=O)n1`, which Potency is on record?
**A.** inactive

**Q.** With `CCCN(CCC)C(=O)C(CCC(=O)O)NC(=O)c1ccccc1` (stereo not given) as the compound, how does the Potency read?
**A.** inactive

**Q.** And the activity change, negative = inhibition?
**A.** 2.74%

**Q.** With `CCCCCOc1ccc(C2SC(=O)NC2=O)cc1OCC` (stereo not given) as the compound, how does the activity change, negative = inhibition read?
**A.** -11.6%

**Q.** For `CNC(=O)Oc1ccc2c(c1)[C@]1(C)CCN(C)[C@@H]1N2C`, which Potency is on record?
**A.** inactive

**Q.** Which Potency does the source give for `CC(=O)N(CC(=O)N(C)C)c1ccccc1` here?
**A.** inactive

**Q.** For `Cc1cc(C(C)(C)C)cc(C)c1CC1=NCCN1`, which Potency is on record?
**A.** inactive

**Q.** What about the activity change, negative = inhibition of the same compound?
**A.** -16.7%

**Q.** For `COc1ccc2cc1Oc1ccc(cc1)C[C@H]1c3c(cc4c(c3Oc3cc5c(cc3OC)CCN(C)[C@@H]5C2)OCO4)CCN1C`, which Potency is on record?
**A.** 7.94 µM (active)

**Q.** Which Potency does the source give for `CCCCCN=C(N)N/N=C/c1c[nH]c2ccc(OC)cc12` here?
**A.** 22.4 µM (active)

**Q.** With `O=C1OC2(c3ccc(O)cc3Oc3cc(O)ccc32)c2ccccc21` as the compound, how does the Potency read?
**A.** inactive

**Q.** Which results are given for `O=C(O)C(=O)Nc1cccc(-c2nn[nH]n2)c1`?
**A.** activity change, negative = inhibition: -0.181%; Potency: inactive

**Q.** Which Potency does the source give for `C[C@@H]1C[C@H]2[C@@H]3CCC4=CC(=O)C=C[C@]4(C)[C@@]3(F)[C@@H](O)C[C@]2(C)[C@H]1C(=O)CO` here?
**A.** inactive

**Q.** For `CC(C)C(Br)C(=O)NC(N)=O` (stereo not given), which activity change, negative = inhibition is on record?
**A.** 4.07%

**Q.** For `CC(CC(C(N)=O)(c1ccccc1)c1ccccc1)N(C)C` (stereo not given), which activity change, negative = inhibition is on record?
**A.** -7.18%

**Q.** With `Nc1ccc(N=Nc2ccccc2)c(N)n1` as the compound, how does the Potency read?
**A.** inactive

**Q.** For `CN1CCCN=C1COC(=O)C(O)(c1ccccc1)C1CCCCC1` (stereo not given), which activity change, negative = inhibition is on record?
**A.** 4.25%

**Q.** Which Potency does the source give for `C=CC[N+]1([C@H]2C[C@H]3[C@@H]4CC[C@H]5C[C@H](OC(C)=O)[C@@H](N6CCCCC6)C[C@]5(C)[C@H]4CC[C@]3(C)[C@H]2OC(=O)CC)CCCCC1` here?
**A.** inactive

**Q.** For `N[C@H](Cc1c[nH]c2ccccc12)C(=O)O`, which Potency is on record?
**A.** inactive
